This is a sample that favours compounds with a hit; in the whole collection about 1.2% have one here.
PKM2 activator: qHTS Assay for Activators of Human Muscle isoform 2 Pyruvate Kinase; Pyruvate kinase PKM (Homo sapiens), P14618; purified PKM2, Kinase-Glo ATP luminescence, activation; response scale: 0% is enzyme alone, no compound; Potency, µM (highest dose often 57.5 µM), without a hit: at the highest dose activation, usual class: activators; 260,000 compounds, 0.34% hits; also: potency is read from the fitted curve at half-maximal effect; nearly all actives have a fitted effect of over 55% in size
Target sequence (P14618 whole entry, looked up, canonical isoform): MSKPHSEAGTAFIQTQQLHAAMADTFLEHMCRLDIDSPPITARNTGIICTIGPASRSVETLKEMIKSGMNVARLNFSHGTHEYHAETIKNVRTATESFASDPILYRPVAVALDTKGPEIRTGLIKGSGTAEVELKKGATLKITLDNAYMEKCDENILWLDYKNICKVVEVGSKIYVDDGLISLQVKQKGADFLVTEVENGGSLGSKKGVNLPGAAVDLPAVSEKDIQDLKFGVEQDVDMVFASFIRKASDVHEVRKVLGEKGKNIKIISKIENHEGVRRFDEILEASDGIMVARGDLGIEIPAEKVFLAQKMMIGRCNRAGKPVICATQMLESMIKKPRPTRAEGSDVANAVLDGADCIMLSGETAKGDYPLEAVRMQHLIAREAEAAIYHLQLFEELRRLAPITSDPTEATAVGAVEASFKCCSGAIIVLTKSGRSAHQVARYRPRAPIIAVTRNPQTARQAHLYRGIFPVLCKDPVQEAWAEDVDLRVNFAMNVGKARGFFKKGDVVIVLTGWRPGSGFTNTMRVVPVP
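Purified hPK-M2 (>95%) run at intermediate activity with 0.1 mM ADP and 0.5 mM PEP in 50 mM imidazole pH 7.2, KCl, MgCl2; 1 h room temperature. ATP formed read by Kinase-Glo luminescence; normalized to uninhibited and no-enzyme controls.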
PI4K2A block: qHTS for small molecular inhibitors of PI4K2A; Phosphatidylinositol 4-kinase type 2-alpha (Homo sapiens), Q9BTU6; purified PI4K2A, ADP-Glo luminescence, 1 h; active compounds read low; 420,000 compounds, 0.13% hits; activity change, negative = inhibition, % at 76.9 µM; in the data active = activity change below about -50%; inconclusive = mostly about -30% to -49%;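 also: -100% = wells without enzyme as full effect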
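ADP-Glo luminescence measured ADP generated by PI4K2A enzyme (4 ug/mL before mixing) with 1.2 mM PI substrate (pre-mix) and 300 microM ATP (pre-mix). Tris pH7.5 buffer with MgCl2, Triton X-100; 1 h reaction at ambient temperature.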
TrxR1 substrate: qHTS Assay for Substrates of Mammalian Selenoprotein Thioredoxin Reductase 1 (TrxR1): qHTS. Thioredoxin reductase 1, cytoplasmic (Rattus norvegicus), O89049. purified TrxR1 substrate turnover, NADPH consumption readout. Potency, µM (titrated, usually from 114 µM), without a hit: top-dose activity change, negative = substrate turnover. 390,000 compounds, 0.01% hits; also: potency is read from the fitted curve at half-maximal effect; nearly all actives have a fitted effect of over 50% in size
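Rat TrxR1, dispensed at 90 nM, was prereduced with 400 uM NADPH (final) for 5 min at ~22 deg C, then incubated with compound 15 min before 400 uM selenite. A first-read NADPH fluorescence drop versus no-compound background flagged substrates.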
GALK inhibitor: qHTS Assay for Inhibitors of Human Galactokinase (GALK) | Potency, µM (top dose mostly 57.5 µM), without a hit: at the top dose activity change, negative = inhibition, usual class: inhibitors | Purified GALK, Kinase-Glo residual ATP luminescence | AID 1868, 2009 | 270,000 compounds, 0.007% hits; also: potency is read from the fitted curve at half-maximal effect
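Kinase-Glo Plus luminescence measured ATP left after a 1 h room-temperature reaction. The reaction used 5 nM GALK, 100 uM galactose and 35 uM ATP at pH 8.0 (20 mM HEPES, 5 mM MgCl2, 60 mM NaCl, 1 mM DTT, 0.01% BSA).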
TrxR1 inh: qHTS Assay for Inhibitors of Mammalian Selenoprotein Thioredoxin Reductase 1 (TrxR1): qHTS. Potency, µM (highest dose often 114 µM), for inactives: at the top dose activity change, negative = inhibition, usual class: inhibitors. 390,000 compounds, 1% hits. recombinant rTrxR1, NADPH fluorescence consumption, selenite substrate. Thioredoxin reductase 1, cytoplasmic (Rattus norvegicus), O89049. AID 588453, 2011; also: potency is read from the fitted curve at half-maximal effect; nearly all actives have a fitted effect of over 65% in size
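Rat TrxR1 (90 nM in the dispensed reagent) was pre-reduced with 400 uM NADPH for 5 min at room temperature, then incubated with compound for 15 min. After 400 uM selenite was added, NADPH fluorescence (Ex 340/Em 450 nm) was followed for 8 min.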
* marks the source's active call; other numbers are inactive results; [ ] = dose if it differs, or a comment. Unless noted, calls follow the shape of the dose curve; as a rule, active = well fitted curve in the direction sought with a large enough effect; inconclusive = small, poorly fitted or top-dose-only effect, or another doubt; inactive = no such curve, though single readings can be large; an effect the other way counts as inactive or inconclusive. Unless noted, % is scaled to controls: 0 for no effect and ±100 for the full control effect.

What do the screens show for `COc1ccc(C(=O)O/N=C(\N)c2ccc(Br)cc2)cc1`?
PI4K2A block: -3; TrxR1 substrate: -19%[57.1 µM]; GALK inhibitor: 3%; TrxR1 inh: 11%[57.1 µM]

What do the screens show for `O=C1CCCC2=C1C(c1cccc(O)c1)C1=C(N2)c2ccccc2C1=O` (stereo unspecified)?
PKM2 activator: 7%; PI4K2A block: 1; TrxR1 substrate: -13%; GALK inhibitor: 10%; TrxR1 inh: 79µM*

What do the screens show for `COc1ccc(CCCc2nnc(SCC(=O)Nc3cc(F)ccc3C)o2)cc1`?
PI4K2A block: 7; TrxR1 substrate: -3%; TrxR1 inh: 6%

Results for Cc1ccc(C)n1-c1nnc(N2CCCC(C(=O)Nc3ccc(C(C)C)cc3)C2)s1 (stereo unspecified) ?
PI4K2A block: -7; TrxR1 substrate: -3%; TrxR1 inh: -20%

Results for COc1cc(C2NC(=O)NC(C)=C2C(=O)Nc2cc(C)cc(C)c2)ccc1O (stereo unspecified) ?
PI4K2A block: -4; TrxR1 substrate: 15%; TrxR1 inh: 10%

Results for O=C(CCCc1cccs1)N1CCN(S(=O)(=O)c2ccccc2Br)CC1 ?
PKM2 activator: 11µM*; PI4K2A block: 3; TrxR1 substrate: -5%; GALK inhibitor: 8%; TrxR1 inh: -5%

How did CCOC(=O)/C=C/C(=O)Nc1cccc([N+](=O)[O-])c1 do in these assays?
PKM2 activator: -36%; PI4K2A block: 5; TrxR1 substrate: -13%; GALK inhibitor: 1%; TrxR1 inh: 4µM*

How did COc1cccc(/C=N/Nc2ccc(S(=O)(=O)O)cc2)c1O do in these assays?
PKM2 activator: -7%; PI4K2A block: 0; TrxR1 substrate: 7%; GALK inhibitor: 1%; TrxR1 inh: 16%

What do the screens show for `C/C(C=NNC(=O)CSc1nc2ccccc2n1C)=C\c1ccccc1`?
PI4K2A block: -7

What do the screens show for `Cn1c(-n2cccc2)c(-c2c(-c3ccc(F)cc3)[nH]c3c2c(=O)n(C)c(=O)n3C)c(=O)n(C)c1=O`?
PI4K2A block: -5; TrxR1 substrate: 4%; TrxR1 inh: 27%

Results for Cc1cc(SCC(=O)OCC(=O)N2CCN(C(=O)c3ccco3)CC2)c(C)cc1Br ?
PKM2 activator: 25µM*; PI4K2A block: -2; TrxR1 substrate: 16%[57.1 µM]; GALK inhibitor: 0%; TrxR1 inh: -6%

What do the screens show for `COc1cccc(/C=N/N2C(=O)CSC2=S)c1O`?
PKM2 activator: -49%; PI4K2A block: -1; TrxR1 substrate: -13%; TrxR1 inh: 18µM*

How did CCOC(=O)c1c(NC(C)=O)sc2c1CCC(C=O)=C2Sc1ccccc1 do in these assays?
PKM2 activator: 13%; PI4K2A block: 2; TrxR1 substrate: 6%; GALK inhibitor: 1%; TrxR1 inh: 1.3µM*

What do the screens show for `S=C(NCCCc1cnc[nH]1)NCCCN(Cc1ccc(Cl)cc1)c1ccc(-c2ccccc2)cn1`?
TrxR1 substrate: -3%; TrxR1 inh: 89µM*

What do the screens show for `COc1ccc(Oc2nnc(-c3ccc(C)cc3)c3ccccc23)cc1`?
PKM2 activator: -7%; PI4K2A block: -1; TrxR1 substrate: 8%; GALK inhibitor: 1%; TrxR1 inh: 31%

How did COc1ccc(S(=O)(=O)N2CCN(C(=O)c3cccs3)CC2)cc1 do in these assays?
PKM2 activator: 14µM*; PI4K2A block: 5; TrxR1 substrate: -13%; GALK inhibitor: -2%; TrxR1 inh: -113%

Results for O=C(NCCNc1ccc([N+](=O)[O-])cc1)c1cccc(Br)c1 ?
PKM2 activator: -13%; PI4K2A block: -3; TrxR1 substrate: 0%[57.1 µM]; TrxR1 inh: -8%[57.1 µM]

What do the screens show for `CCOc1cc(-c2ccc(OC(=O)c3ccc(OC)cc3)c(OC)c2)cc(=O)c2c(C)oc(C)c12`?
PI4K2A block: -3; TrxR1 substrate: -3%; TrxR1 inh: 35µM*
